High-throughput results deposited in PubChem by National Center for Advancing Translational Sciences (NCATS).
Tau fibril ThT: tau fibrillization inhibition (ThT binding) | P10636 | recombinant tau K18 P301L, heparin-induced fibrillization, ThT fluorescence | Potency, µM (top dose mostly 57.4 µM), for inactives: at the top dose activity, negative = inhibition, actives largely listed as inhibitors | 2.1% of 270,000 active | AID 1460; also: potency is read from the fitted curve at half-maximal effect; nearly all actives have a fitted effect of over 55% in size
Target sequence (P10636 561-689 P618L limits assumed): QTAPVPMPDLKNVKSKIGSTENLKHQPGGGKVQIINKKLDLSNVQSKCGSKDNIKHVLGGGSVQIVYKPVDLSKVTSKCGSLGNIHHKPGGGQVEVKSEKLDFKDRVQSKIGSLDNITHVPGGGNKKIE
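Recombinant human tau K18 fragment […] carrying P301L, 15 uM unlabeled plus 0.24 uM Alexa 594-labeled, was fibrillized with 20 uM heparin in 100 mM sodium acetate pH 7 for 6 hr at 37 C; 30 uM ThT fluorescence read after 1 hr.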
KDM4E inh: inhibitors of human JMJD2E histone demethylase; JMJD2E catalytic domain, FDH-coupled NADH fluorescence (FDH is formaldehyde dehydrogenase); Potency, µM (titrated, usually from 57.1 µM), inactives show at the top dose activity change, negative = inhibition, actives largely listed as inhibitors; 1.6% of 230,000 active; AID 2147; active = well fitted inhibition curve with a large enough effect, not every such curve was filed as active; inconclusive = small, poorly fitted or top-dose-only effect, or another doubt; inactive = no such curve, though single readings can be large or run the other way;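 also: potency is read from the fitted curve at half-maximal effect; 0% = wells with enzyme and -100% = buffer wells without enzyme; nearly all actives have a fitted effect of over 50% in size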
Target sequence (B2RXH2 1-337 limits assumed): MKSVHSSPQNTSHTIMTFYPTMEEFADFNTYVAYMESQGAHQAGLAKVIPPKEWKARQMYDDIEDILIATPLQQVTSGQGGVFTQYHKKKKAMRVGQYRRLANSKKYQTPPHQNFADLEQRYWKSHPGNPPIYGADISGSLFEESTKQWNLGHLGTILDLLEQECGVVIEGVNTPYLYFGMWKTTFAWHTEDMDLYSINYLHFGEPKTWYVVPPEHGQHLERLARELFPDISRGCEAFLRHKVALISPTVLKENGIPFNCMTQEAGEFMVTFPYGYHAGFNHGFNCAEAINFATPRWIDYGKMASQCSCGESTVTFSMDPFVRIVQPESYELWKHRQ
Tau fluor cs: counter-screen for tau fibril formation inhibitors. 0.93% of 280,000 active. Potency, µM (highest dose often 57.7 µM), for the others: at the top dose activity change, negative = decrease. tau K18 P301L Alexa594 fluorescence, heparin fibrillization; also: potency is read from the fitted curve at half-maximal effect; nearly all actives have a fitted effect of over 55% in size
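Human tau K18 P301L (15 uM unlabeled, 0.24 uM Alexa 594-labeled) in 100 mM sodium acetate pH 7 with 20 uM heparin, 6 hr at 37 C. ThT 30 uM added, 1 hr ambient; Alexa 594 FP and total fluorescence read at 555/632 nm.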
Tau FP inhib: inhibitors of human tau fibril formation | P10636 | K18 P301L tau heparin fibrillization, Alexa594 FP, 6 h | Potency, µM (top dose mostly 57.7 µM), inactives show at the highest dose activity, negative = inhibition, usual class: inhibitors | 0.39% of 280,000 active; also: potency is read from the fitted curve at half-maximal effect; nearly all actives have a fitted effect of over 55% in size
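Recombinant K18 P301L […], labeled with Alexa 594 at 0.24 uM over 15 uM unlabeled; heparin inducer 20 uM final; 37 C, 6 hr; FP endpoint.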
Coupling enz: counter-screen for Giardia aldolase inhibitors: coupling enzyme system. coupling enzyme system counterscreen, AmpLite Red fluorescence. activity change, negative = inhibition, % at 58.2 µM, hits read low. 0.67% of 290,000 active. AID 2472; in the data active = activity change below about -30%
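Final compound at 57.5 uM, incubated 10 min at RT with coupling enzyme reagent (glyceraldehyde-3-phosphate), then 20 min with substrate and AmpLite Red detection. Fluorescence read at 525/598 nm; tests interference with the coupling assay, not aldolase inhibition.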
Sfp inh: Sfp phosphopantetheinyl transferase inhibition. 3.5% of 310,000 active. Biochemical Sfp PPTase activity, qHTS. Potency, µM, inactives show largest response in the series, negative = inhibition, hits mostly inhibitors. AID 1490;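 also: the enzyme is Sfp with the accession as filed and its product quenches rhodamine fluorescence; potency is read from the fitted curve at half-maximal effect; 0% = enzyme reaction without inhibitor and -100% = no enzyme wells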
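Compounds were incubated with enzyme (final 15 nM) for 15 min at room temperature before substrate addition started the reaction. Fluorescence at 525 nm excitation, 598 nm emission was recorded immediately and after 30 minutes.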
* marks the source's active call; other numbers are inactive results; u = inconclusive; x = not tested or not shown; [ ] = dose if it differs, or a comment. Shown are actives, neighbours in structure and some others; about 5.3% of the full set was active somewhere. Unless noted, calls follow the shape of the dose curve; as a rule, active = well fitted curve in the direction sought with a large enough effect; inconclusive = small, poorly fitted or top-dose-only effect, or another doubt; inactive = no such curve, though single readings can be large; an effect the other way counts as inactive or inconclusive. Unless noted, % is scaled to controls: 0 for no effect and ±100 for the full control effect.

SMILES	Tau fibril ThT	KDM4E inh	Tau fluor cs	Tau FP inhib	Coupling enz	Sfp inh
Cc1ccc2c(c1)S/C(=C\c1cccc[n+]1C)N2CCO	x	x	x	x	-1	u
CN1C(=O)/C(=C/c2cccc([N+](=O)[O-])c2)C(=O)N1c1ccccc1	x	x	x	x	0	50µM*
COCCn1c(=O)c(-c2ccc(F)cc2)nc2cnc(N(C)C)nc21	x	x	x	x	-2	11%
Cc1ccsc1C1NC(=O)c2ccccc2N1 (centres undefined)	-12%	28µM*	-10%	12%	0	5%
Cn1c(=O)c(-c2ccc(Cl)cc2)nc2cnc(N3CCOCC3)nc21	x	x	x	x	-4	8%
Cc1ccc(/C([O-])=C(/C(=S)Nc2ccc(SC(F)F)cc2)[n+]2ccccc2)cc1[N+](=O)[O-]	u	0%	u	-5%	-31*	13µM*
Cc1[nH]cnc1CSCCN	-2%	-10%	1%	2%	2	7.1µM*
COc1ccc(C(=O)c2sc3nc4c(c(C(F)(F)F)c3c2N)CN(C(C)=O)CC4)cc1OC	14µM*	x	-10%	4%	x	x
CC(=O)C1=C(C)NC2=C(C(=O)c3ccccc32)C1c1ccccc1 (centres undefined)	18µM*	-13%	u	15%	0	3%
Cc1oc(-c2ccccc2Cl)nc1CS(=O)CC(=O)N1CCN(c2cccc(C(F)(F)F)c2)CC1 (centres undefined)	u	x	2%	13%	x	x
CCOC(=O)CCCNC(=O)N1CCc2nc(COc3ccccc3)c3c(c2C1)CO[C@@H](C)C3	-1%[11.5 µM]	-3%[11.4 µM]	-7%[11.6 µM]	0%[11.6 µM]	0	7%
COc1cc(/C=C/c2ccc3cccc([N+](=O)[O-])c3n2)ccc1OCC#N	u	1%	u	-9%	0	9%
O=C(N/N=C/c1ccc(F)cc1)c1cc(-c2ccc3c(c2)OCO3)n[nH]1	x	-8%	-3%	-18%	0	u
COc1ccc(NC(=S)N(CCc2c(C)[nH]c3ccc(C)cc23)Cc2cccs2)cc1	15%	0%	3%	3%	0	0%
O=C1O/C(=C/Br)CCC1c1cccc2ccccc12 (centres undefined)	18µM*	1%	u	u	x	x
CC(C)ON(CC(=O)NO)S(=O)(=O)c1ccc(-c2ccccc2)cc1	x	x	x	x	6	20%
CC(C)(C)c1ccc(C2=NC(=O)C(CC(=O)O)S2)cc1 (centres undefined)	x	-18%	-16%	u	1	50µM*
Cc1ccc2c(c1)N(C(=O)N1CCC(C(=O)Nc3cccc(F)c3)CC1)CCO2	2%	x	u	6%	x	x
COc1ccc2[nH]c(C)c(CCNC(=S)Nc3cc(C)cc(C)c3)c2c1	-4%	-7%	u	7%	-1	16%
O=C1CN(C(=O)c2ccc(S(=O)(=O)N3CCCCC3)cc2)C(c2ccc(F)cc2)c2cc(F)ccc2N1 (centres undefined)	-8%	x	-11%	-4%	x	x
Cc1cc(C)cc(-n2c3nc4ccccc4nc3c3c(=O)n(Cc4ccco4)cnc32)c1	u	u	2%	u	3	7.1µM*
N#Cc1sc(=O)[nH]c1Cl	x	x	x	x	10	50µM*
Cc1ccc(NC(=O)Cn2c(=O)n(-c3ccc(C)cc3)c(=O)c3ccc(C(=O)NCc4ccccc4Cl)cc32)cc1	u	x	-20%	-18%	x	x
COc1cc(C2C(C#N)=C(N)Oc3cc(N(C)C)ccc32)cc2c1OCO2 (centres undefined)	u	-7%	u	2%	0	-27%
Cc1c(Cl)cccc1NC(=O)c1ccc2c(c1)CCCN2S(C)(=O)=O	7%	x	5%	-7%	x	x
CCCCn1c(=O)[nH]c(=O)c2c1nc(CN(C)Cc1cccc(OC)c1OC)n2CCC	x	x	x	x	1	50µM*
COC(=O)c1ccc(NC(=O)CCc2c(C)nn(-c3ccc(N4CCOCC4)nn3)c2C)cc1	u	x	-4%	-2%	x	x
